About 83,000 compounds went through this panel and 20% of them were active in at least one assay; those are over-represented in the sample as a whole.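 48-hour exposure, single concentration, 96-well plates; percent growth endpoint where 0 means no net growth. Active: below 10.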 Unmarked numbers belong to inactive results. Activity calls are given as the source filed them.

Test systems include SR leukemia; RPMI-8226 leukemia; OVCAR-8 ovarian; OVCAR-5 ovarian; OVCAR-4 ovarian; SK-OV-3 ovarian; IGROV1 ovarian; OVCAR-3 ovarian; HS 578T breast; NCI/ADR-RES ovarian.
Holding throughout (assay): NCI-60 one-dose screen, 48 h (100 = growth as untreated, 0 = no growth, -100 = all killed)
What all share (settings): 10 µM unless noted

On to `CN1CCN(C(=O)[C@]2(C)CC[C@]3(C)CC[C@]4(C)C(=CC(=O)[C@@H]5[C@@]6(C)CCC(=O)NC(C)(C)[C@@H]6CC[C@]54C)[C@@H]3C2)CC1`, for which the growth is 77.6% in the test on SR leukemia; 99.7% with RPMI-8226 leukemia; 99.8% in the test with OVCAR-8 ovarian; 110% in the test with OVCAR-5 ovarian; 92.1% in the test on OVCAR-4 ovarian; 91% in the test with SK-OV-3 ovarian. The growth in the test on IGROV1 ovarian is 99.9%; with OVCAR-3 ovarian, 101%; with HS 578T breast it was 88.1%; with NCI/ADR-RES ovarian it was 96.6%.

Turning to `O=C(CNCCO)Nc1ccc2ncnc(Nc3ccc(OCc4cccc(F)c4)c(Cl)c3)c2c1`, the growth is 12.9% with SR leukemia; 88.2% with RPMI-8226 leukemia; 80.4% in the test on OVCAR-8 ovarian; 85.5% in the test with OVCAR-5 ovarian; 93.8% in the test on OVCAR-4 ovarian; 16.4% with SK-OV-3 ovarian. The growth is 33.6% in the test with IGROV1 ovarian, 72.7% with OVCAR-3 ovarian, 103% in the test with HS 578T breast and 90.1% with NCI/ADR-RES ovarian.

On to `CC(=O)c1c[nH]c2ccc(-c3ccnc(Nc4ccc(NC(=O)c5cccc(F)c5)c(CN5CCOCC5)c4)n3)cc12`, for which the growth is 4.05% (active) with SR leukemia; -25.9% (active) with RPMI-8226 leukemia; 8.7% (active) in the test on OVCAR-8 ovarian; -4.49% (active) in the test with OVCAR-5 ovarian; -18.9% (active) in the test with OVCAR-4 ovarian; 17.8% in the test on SK-OV-3 ovarian. The growth with IGROV1 ovarian is 1.06% (active); in the test with OVCAR-3 ovarian, -8.81% (active); with HS 578T breast, -20.1% (active); with NCI/ADR-RES ovarian, 1.76% (active).

As for `Cc1cc(C(=O)Nc2ncnc3nc[nH]c23)no1`, the growth is 89.6% in the test with SR leukemia; 95% with RPMI-8226 leukemia; 102% in the test on OVCAR-8 ovarian; 116% in the test with OVCAR-5 ovarian; 114% with OVCAR-4 ovarian; 97.2% in the test on SK-OV-3 ovarian. In addition, the growth is 89.6% in the test on IGROV1 ovarian, 108% with OVCAR-3 ovarian, 95.5% in the test with HS 578T breast and 106% in the test on NCI/ADR-RES ovarian.

Regarding `COc1cccc2cc(-c3cc4ccccc4[nH]3)/c(=N/C(=S)Nc3ccc(C)cc3)oc12`, the growth in the test with SR leukemia is 123%; in the test with RPMI-8226 leukemia, 114%; in the test on OVCAR-8 ovarian, 54%; in the test with OVCAR-5 ovarian, 89.4%; with OVCAR-4 ovarian it was 34.6%; in the test on SK-OV-3 ovarian it was 64.7%. For the same compound, the growth is 58.2% in the test with IGROV1 ovarian, 81.2% with OVCAR-3 ovarian, 14.1% in the test on HS 578T breast and 50.8% in the test with NCI/ADR-RES ovarian.

With `Cc1nc2sc(C(=O)Nc3cccc(Br)c3)c(N)c2cc1C(=O)c1ccc(C(F)(F)F)cc1`, the growth is 47% in the test with SR leukemia; 88.6% in the test on RPMI-8226 leukemia; 72.7% in the test with OVCAR-8 ovarian; 82.3% with OVCAR-5 ovarian; 6.24% (active) in the test with OVCAR-4 ovarian; 91.7% in the test on SK-OV-3 ovarian. The growth in the test with IGROV1 ovarian is 73.8%; with OVCAR-3 ovarian, 83.2%; in the test with HS 578T breast, 40.7%; in the test on NCI/ADR-RES ovarian it was 80.7%.

On to `CC(=O)O[C@H]1CC[C@@]2(C)[C@@H](CC[C@@H]3[C@@H]2CC[C@@]2(C)[C@H]3CC[C@]2(O)C(C)=O)C1`, for which the growth is 91.8% with SR leukemia; 88.1% in the test on RPMI-8226 leukemia; 109% in the test on OVCAR-8 ovarian; 97.7% with OVCAR-5 ovarian; 102% in the test with OVCAR-4 ovarian; 103% in the test with SK-OV-3 ovarian. For the same compound, the growth in the test on IGROV1 ovarian is 99.7%; in the test with OVCAR-3 ovarian, 108%; in the test with HS 578T breast it was 97.2%; in the test with NCI/ADR-RES ovarian, 96%.

On to `COc1cc(C2CC(c3cccc(Nc4ccncc4)c3)=NN2c2cc(Cl)cc(Cl)c2)cc(OC)c1OC` (stereo not given), for which the growth with SR leukemia is 0.528% (active); with RPMI-8226 leukemia it was -13.7% (active); with OVCAR-8 ovarian, -8.55% (active); in the test on OVCAR-5 ovarian, 65.1%; in the test on OVCAR-4 ovarian, 6.43% (active); in the test on SK-OV-3 ovarian it was 76.2%. Besides, the growth in the test on IGROV1 ovarian is -2.86% (active); in the test with OVCAR-3 ovarian it was 3.71% (active); with HS 578T breast, 0.285% (active); in the test on NCI/ADR-RES ovarian, 51.4%.

For `COc1cc(-c2nc3sccn3c2-c2ccnc(NCCNS(=O)(=O)c3ccc(F)cc3)n2)ccc1F`, the growth in the test on SR leukemia is 8.1% (active); with RPMI-8226 leukemia, -39.4% (active); in the test on OVCAR-8 ovarian, -9.78% (active); in the test with OVCAR-5 ovarian, 56%; in the test on OVCAR-4 ovarian, 10.8%; with SK-OV-3 ovarian, 22.9%. Further, the growth in the test on IGROV1 ovarian is 3.95% (active); in the test on OVCAR-3 ovarian, 25.3%; in the test on HS 578T breast, 28.4%; in the test with NCI/ADR-RES ovarian, 8.6% (active).

Take `CCCCCCCCN1C(=O)/C(=c2\sc3n(c2=O)C2C(NN=3)N(CC)C(=O)N2CC)c2ccccc21` (stereo not given): the growth in the test on SR leukemia is 77.5%; with RPMI-8226 leukemia it was 105%; in the test on OVCAR-8 ovarian it was 85.7%; with OVCAR-5 ovarian, 81.6%; in the test on OVCAR-4 ovarian, 94.2%; in the test with SK-OV-3 ovarian it was 90.6%. For the same compound, the growth in the test with IGROV1 ovarian is 86.5%; with OVCAR-3 ovarian, 98.6%; in the test with HS 578T breast, 40.4%; with NCI/ADR-RES ovarian, 82.2%.

`CC(C)Cc1ccc(C(C)C(=O)NCc2ccc(Cn3c(=O)sn(-c4ccc(Cl)cc4)c3=O)cc2)cc1` (stereo not given): the growth in the test with SR leukemia was 72.2%; in the test on RPMI-8226 leukemia it was 83.9%; with OVCAR-8 ovarian, 79.5%; in the test on OVCAR-5 ovarian, 89.3%; in the test on OVCAR-4 ovarian, 47.4%; with SK-OV-3 ovarian, 92%. Moreover, the growth in the test with IGROV1 ovarian is 92.2%; in the test on OVCAR-3 ovarian it was 91.5%; in the test with HS 578T breast it was 71.8%; in the test on NCI/ADR-RES ovarian, 90.3%.

As to `C=C1C(=O)O[C@H]2[C@H]1CC/C(CNC(=O)/C=C/c1ccccc1F)=C\CC[C@@]1(C)O[C@@H]21`, the growth in the test with SR leukemia was 8.95% (active); in the test with RPMI-8226 leukemia, -2.96% (active); in the test on OVCAR-8 ovarian, 4.58% (active); in the test on OVCAR-5 ovarian it was 27.7%; in the test with OVCAR-4 ovarian, 9.27% (active); with SK-OV-3 ovarian it was 96.6%. Also, the growth in the test with IGROV1 ovarian was 15%; in the test with OVCAR-3 ovarian, -62.7% (active); in the test with HS 578T breast, 58.2%; in the test on NCI/ADR-RES ovarian, 77.7%.

For the compound `CC1(C)NCCC[C@]2(C)[C@H]3CC=C4[C@@H]5C[C@@](C)(CO)CC[C@]5(C)CC[C@@]4(C)[C@]3(C)CC[C@@H]12`, the growth in the test with SR leukemia is -1.3% (active); in the test with RPMI-8226 leukemia, 20.1%; with OVCAR-8 ovarian, 83.4%; in the test with OVCAR-5 ovarian it was 83.3%; with OVCAR-4 ovarian, 60.8%; in the test with SK-OV-3 ovarian it was 93.1%. The growth is 56.7% with IGROV1 ovarian, 72.4% in the test with OVCAR-3 ovarian, 52.7% in the test on HS 578T breast and 74.2% in the test with NCI/ADR-RES ovarian.
